Assay outcomes (PubChem BioAssay)
OTUD3 block: blocks human OTUD3 ubiquitin-rhodamine cleavage | Q5T2D3 | purified OTUD3, Ub-rhodamine fluorescence, 2 h | inhibition, % at 25 µM | 0.7% of 47,000 active | AID 1645858
USP17 block: inhibitors of human USP17 deubiquitinase; 6.5% of 47,000 active; inhibition, % at 50 µM; AID 1645855; purified USP17, Ub-rhodamine cleavage fluorescence, 3 h
USP30 block: blocks human USP30 ubiquitin-rhodamine cleavage. 5.3% of 47,000 active. inhibition, % at 25 µM. AID 1645860. Q70CQ3. purified USP30, Ub-rhodamine cleavage fluorescence
Target sequence (Q70CQ3 whole entry, looked up): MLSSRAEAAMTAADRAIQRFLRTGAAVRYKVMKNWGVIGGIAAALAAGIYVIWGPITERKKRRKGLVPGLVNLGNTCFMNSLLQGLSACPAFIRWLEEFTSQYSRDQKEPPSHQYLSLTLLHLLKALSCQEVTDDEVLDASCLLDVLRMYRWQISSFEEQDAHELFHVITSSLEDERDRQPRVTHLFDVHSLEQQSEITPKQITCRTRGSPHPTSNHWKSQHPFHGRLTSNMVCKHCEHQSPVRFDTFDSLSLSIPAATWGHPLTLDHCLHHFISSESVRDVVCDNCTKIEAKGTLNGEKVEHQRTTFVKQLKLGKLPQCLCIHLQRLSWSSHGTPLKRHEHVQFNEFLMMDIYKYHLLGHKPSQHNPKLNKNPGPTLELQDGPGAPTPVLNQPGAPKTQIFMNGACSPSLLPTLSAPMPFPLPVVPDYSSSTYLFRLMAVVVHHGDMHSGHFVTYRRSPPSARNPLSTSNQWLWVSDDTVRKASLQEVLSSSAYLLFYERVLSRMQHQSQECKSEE
USP28 block: blocks human USP28 ubiquitin-rhodamine cleavage. 3% of 47,000 active. Q96RU2. purified USP28, Ub-rhodamine cleavage fluorescence, 30 min. inhibition, % at 25 µM
* marks the source's active call; other numbers are inactive results. Hits are enriched below; roughly 12% of the tested compounds scored in any of these assays. No stated cut-off is given here; in the data, active means inhibition above about 30%; inactive means the rest.

What do the screens show for `Cc1ccccc1CNC(=O)CC1c2ncccc2C(=O)N1c1ccccc1` (centres undefined)?
OTUD3 block: 6; USP17 block: -2; USP30 block: 0; USP28 block: 11

Results for COc1ccccc1N1CCN(C(=O)CCn2cnc3ccccc3c2=O)CC1 ?
OTUD3 block: 0; USP17 block: -7; USP30 block: 0; USP28 block: -4

Results for O=C(Nc1ccc2c(c1)OCCO2)C1CN(C(=O)c2ccc3c(c2)OCO3)C1 ?
OTUD3 block: 7; USP17 block: 0; USP30 block: 5; USP28 block: 43*

Results for CCCCNc1ncnc2c1sc1nc(CCC)c3c(c12)CCC3 ?
OTUD3 block: 2; USP17 block: 54*

Results for O=C(CSc1nnc(-c2ccccn2)n1-c1ccccc1)Nc1cccc2ccccc12 ?
OTUD3 block: 11; USP17 block: 11; USP30 block: 15; USP28 block: 1

What do the screens show for `COc1cc(NC(=O)c2ccc3c(c2)OCO3)ccc1-c1cc2ccccc2oc1=O`?
OTUD3 block: 55*; USP17 block: 47*; USP30 block: -19; USP28 block: 43*

What do the screens show for `Cc1ccc(S(=O)(=O)Nc2ccc(S(=O)(=O)Nc3ccc(F)cc3)cc2)cc1`?
OTUD3 block: 8; USP17 block: 6; USP30 block: 9; USP28 block: 13

Results for CC(C)C12CN3CC(C(C)C)(CN(C1)C3c1ccc([N+](=O)[O-])o1)C2=O (centres undefined) ?
OTUD3 block: 25; USP17 block: 17; USP30 block: 17; USP28 block: 11

How did CC(CC(=O)OCC(=O)Nc1ccc2[nH]c(=O)[nH]c2c1)c1ccccc1 (centres undefined) do in these assays?
OTUD3 block: -2; USP17 block: 17; USP30 block: 16; USP28 block: 31*

Results for CCn1nc(C)c2c(-c3ccccc3)cc(=O)n(C(C)C(=O)Nc3ccc(OC)cc3)c21 (centres undefined) ?
OTUD3 block: -4; USP17 block: 5; USP30 block: 0; USP28 block: -10

How did Cc1ccccc1C(=O)Nc1ccc(Oc2ccc(C(C)(C)C)cc2)nc1 do in these assays?
OTUD3 block: 2; USP17 block: 6; USP30 block: 1; USP28 block: 12

What do the screens show for `Cc1ccc(NC(=O)CCC(=O)N2CC(C)Sc3ccccc32)cc1Cl` (centres undefined)?
OTUD3 block: 4; USP17 block: -2; USP30 block: -6; USP28 block: 1

Results for COc1cccc(NC(=O)c2ccc3noc(-c4ccc(Cl)cc4)c3c2)c1 ?
OTUD3 block: 0; USP17 block: 58*; USP30 block: 0; USP28 block: 0

Results for COc1ccc(-n2c(SCC(=O)c3ccccc3)nnc2-c2cccnc2)cc1 ?
OTUD3 block: 0; USP17 block: -1; USP30 block: -42; USP28 block: 9

How did COc1cc2c(cc1NC(=O)COc1ncnc3sccc13)oc1ccccc12 do in these assays?
OTUD3 block: -19; USP17 block: 11; USP30 block: -135; USP28 block: -35

How did CC(Sc1nc2nn(-c3ccccc3)c(=O)c-2c2n1CCCCC2)C(=O)Nc1ccc(C#N)cc1 (centres undefined) do in these assays?
OTUD3 block: -1; USP17 block: 0; USP30 block: 33*; USP28 block: 16

What do the screens show for `Cc1ccc(C(=O)N2CCC3(CC2)CC2(CO3)Nc3ccccc3-n3cccc32)cn1` (centres undefined)?
OTUD3 block: -39; USP17 block: 29; USP30 block: -184; USP28 block: -42

What do the screens show for `Cc1ncccc1C(=O)N[C@@H]1CC[C@H]2Oc3ccccc3N[C@H]2[C@@H]1O`?
OTUD3 block: 6; USP17 block: 0; USP30 block: 3; USP28 block: 4

How did CCc1ccccc1NC(=O)COc1ccccc1-c1nnc(-c2ccccc2)o1 do in these assays?
OTUD3 block: 11; USP17 block: 53*; USP30 block: 38*; USP28 block: 18

How did Fc1ccc(-c2nc(C3CC3)ncc2-c2nnnn2-c2ccccc2)cc1F do in these assays?
OTUD3 block: 18; USP17 block: 15; USP30 block: 30*; USP28 block: 17

How did Cc1nc2cc(N3CC(C(=O)Nc4ccccc4C)CC3=O)ccc2o1 (centres undefined) do in these assays?
OTUD3 block: 9; USP17 block: 6; USP30 block: 9; USP28 block: 12

What do the screens show for `COc1cccc(Cc2nc(-c3cn(-c4ccccc4)nn3)no2)c1`?
OTUD3 block: -15; USP17 block: -4; USP30 block: -59; USP28 block: -30

What do the screens show for `COc1ccc(C2=C(NCCc3ccc(S(N)(=O)=O)cc3)c3ccccc3C2=O)cc1`?
OTUD3 block: 0; USP17 block: 12; USP30 block: 49*; USP28 block: 31*

What do the screens show for `COc1ccccc1NC(=O)C(C)OC(=O)c1ccc2ncsc2c1` (centres undefined)?
OTUD3 block: -11; USP17 block: -8; USP30 block: -41; USP28 block: -10

Results for O=C(NCc1ccco1)c1ccc(Oc2cc(Cl)cc(Cl)c2)o1 ?
OTUD3 block: 2; USP17 block: 37*

What do the screens show for `COc1ccccc1NC(=O)Cn1cncc(C(=O)NC2CC2)c1=O`?
OTUD3 block: 12; USP17 block: 12; USP30 block: 25; USP28 block: 4

How did CCOc1ccc(-n2ccnc(SCC(=O)Nc3ccccc3Cl)c2=O)cc1 do in these assays?
OTUD3 block: 3; USP17 block: 30*; USP30 block: -37; USP28 block: 14

Results for COc1ccc(-c2nc(CNC(=O)c3ccccc3F)cs2)cc1 ?
OTUD3 block: 7; USP17 block: 4; USP30 block: 28; USP28 block: 14

What do the screens show for `COc1ccc(-c2nc3n(n2)C(c2cccc(O)c2)C2=C(CCCC2=O)N3)cc1` (centres undefined)?
OTUD3 block: -9; USP17 block: 51*; USP30 block: 13; USP28 block: 2

Results for COc1c(C)cnc2c1c(=O)n(CC(=O)NCc1ccc3c(c1)OCO3)c(=O)n2C ?
OTUD3 block: 23; USP17 block: 22; USP30 block: 36*; USP28 block: 5

Results for O=C(COC(=O)c1n[nH]c2ccccc12)Nc1ccc2c(c1)CCC2 ?
OTUD3 block: -2; USP17 block: -4; USP30 block: 13; USP28 block: -1

How did O=S1(=O)CCN(CC2CCCO2)c2c(Oc3ccccc3)nc(F)c(Cl)c21 (centres undefined) do in these assays?
OTUD3 block: 7; USP17 block: 60*; USP30 block: 3; USP28 block: 30

How did Cc1ccccc1CNC(=O)C1CCN(C2=NS(=O)(=O)c3ccccc32)CC1 do in these assays?
OTUD3 block: 9; USP17 block: 12; USP30 block: 32*; USP28 block: 6
